In PubChem BioAssay (NCI) one finds growth data, which are given here for 9 molecules.

Among the test systems are SK-MEL-2 melanoma; SN12C renal; TK-10 renal; ACHN renal; CAKI-1 renal; A498 renal; MOLT-4 leukemia; SR leukemia; RPMI-8226 leukemia; OVCAR-8 ovarian; OVCAR-4 ovarian; SK-OV-3 ovarian; IGROV1 ovarian; OVCAR-3 ovarian; HS 578T breast; NCI/ADR-RES ovarian; UO-31 renal; CCRF-CEM leukemia; OVCAR-5 ovarian.
Assay in all cases: NCI-60 one-dose screen, 48 h (100 = growth as untreated, 0 = no growth, -100 = all killed)
What all share (conditions): 10 µM unless noted

This is part of a sample that, as a whole, favours compounds with a hit. Of some 83,000 tested, about 20% had one in any assay.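 96-well plates, one dose, 48 hours. Percent growth reported; active if below 10.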 Unmarked numbers belong to inactive results. Active and inactive are the calls of the source.

As for `CN(C)c1ccc2cc3c(cc2c1)Oc1ccccc1N3.[Cl][Zn][Cl]`, the growth in the assay on SK-MEL-2 melanoma is 89.5%; with SN12C renal, 89.3%; in the assay on TK-10 renal, 77.4%; with ACHN renal, 70.9%; in the assay on CAKI-1 renal it was 54.2%; with A498 renal, 115%. In addition, the growth in the assay on MOLT-4 leukemia was 24.7%; in the assay on SR leukemia it was 12.5%; with RPMI-8226 leukemia, 48.9%; in the assay on OVCAR-8 ovarian, 70.2%; in the assay on OVCAR-4 ovarian, 64%; in the assay on SK-OV-3 ovarian, 106%. For the same molecule, the growth with IGROV1 ovarian is 78.5%; with OVCAR-3 ovarian, 17.6%; with HS 578T breast it was 106%; in the assay with NCI/ADR-RES ovarian, 86.2%.

In the case of `O=C1CSC(=S)N1Cc1cccnc1`, the growth with SK-MEL-2 melanoma is 85.8%; in the assay on SN12C renal it was 103%; in the assay on UO-31 renal, 71%; in the assay on TK-10 renal it was 9.3% (active); in the assay with ACHN renal, 97.2%; in the assay with CAKI-1 renal, 63.9%. Further, the growth with CCRF-CEM leukemia is 12.9%; with MOLT-4 leukemia, 51.4%; with SR leukemia it was -10.3% (active); in the assay with RPMI-8226 leukemia it was 9.56% (active); in the assay on OVCAR-8 ovarian, 53.8%; with OVCAR-4 ovarian, 91.7%. Besides, the growth is 106% in the assay with SK-OV-3 ovarian; 114% in the assay with IGROV1 ovarian; 99.2% with OVCAR-3 ovarian; 114% in the assay with HS 578T breast; 106% in the assay with NCI/ADR-RES ovarian.

`CCOc1ccc2c(c1)/C(=C\C=C\C1CC(C)C3CC(OCC)CCC3N1CC)CC(C)N2CC` (centres undefined): the growth in the assay on SK-MEL-2 melanoma is -54.6% (active); with SN12C renal, 6.7% (active); in the assay on ACHN renal it was 12%; in the assay on CAKI-1 renal it was 17.9%; with A498 renal, 15%; with MOLT-4 leukemia, -42.5% (active). Moreover, the growth in the assay with SR leukemia was -47.6% (active); with RPMI-8226 leukemia it was -52.2% (active); with OVCAR-8 ovarian, 6.8% (active); in the assay with OVCAR-5 ovarian, 33.6%; in the assay on OVCAR-4 ovarian it was 15.4%; in the assay with SK-OV-3 ovarian it was 14.9%. Moreover, the growth with IGROV1 ovarian is 32.4%; in the assay on OVCAR-3 ovarian it was 8.69% (active); in the assay with HS 578T breast, 63.6%; with NCI/ADR-RES ovarian, 60.8%.

Regarding `CN(C)c1ccc(C(C#N)(c2ccccc2)c2ccc(N(C)C)cc2)cc1`, the growth was 85.2% with SK-MEL-2 melanoma; 14.4% in the assay on SN12C renal; 53% in the assay with UO-31 renal; 71.8% in the assay on TK-10 renal; 49.3% in the assay with ACHN renal; 79.4% in the assay on CAKI-1 renal. In addition, the growth with CCRF-CEM leukemia is 69.3%; with MOLT-4 leukemia, 68.5%; with SR leukemia, 15.9%; with RPMI-8226 leukemia, 14.9%; in the assay with OVCAR-8 ovarian, 23.4%; in the assay on OVCAR-5 ovarian, 106%. Moreover, the growth in the assay on OVCAR-4 ovarian was 83.5%; in the assay on SK-OV-3 ovarian it was 92.5%; in the assay with IGROV1 ovarian, 83%; in the assay on OVCAR-3 ovarian it was 72.3%; in the assay on HS 578T breast, 33.2%.

For `CCC(C)C(N)C(=O)NC(CC(N)=O)C(=O)NC(CC(C)C)C(=O)NC(CCCCN)C(=O)NC(C)C(=O)NC(CC(C)C)C(=O)NC(C)C(=O)NC(C)C(=O)NC(CC(C)C)C(=O)NC(C)C(=O)NC(CCCCN)C(=O)NC(CCCCN)C(=O)NC(C(=O)NC(CC(C)C)C(N)=O)C(C)CC` (centres undefined), the growth is 115% in the assay on SK-MEL-2 melanoma; 89.5% with SN12C renal; 97.4% in the assay on UO-31 renal; 106% with TK-10 renal; 87.3% in the assay on ACHN renal; 85.3% with CAKI-1 renal. Moreover, the growth is 83.8% in the assay on CCRF-CEM leukemia; 94% in the assay on MOLT-4 leukemia; 85.8% in the assay with SR leukemia; 74.7% in the assay on RPMI-8226 leukemia; 166% in the assay with OVCAR-5 ovarian; 95.2% in the assay on OVCAR-4 ovarian. The growth with SK-OV-3 ovarian was 110%; in the assay on IGROV1 ovarian, 102%; in the assay on OVCAR-3 ovarian, 117%; in the assay on NCI/ADR-RES ovarian, 102%.

With `CCCCCCCCCCCCCCCC[N+]1(C)CCCC1c1cccnc1` (centres undefined), the growth in the assay with SK-MEL-2 melanoma was 98.1%; in the assay with SN12C renal, 44.5%; with UO-31 renal, 91.3%; in the assay on TK-10 renal it was 49.7%; with CAKI-1 renal, 92.9%; in the assay with CCRF-CEM leukemia, 38.7%. Further, the growth is 33% in the assay with MOLT-4 leukemia; 42.7% with SR leukemia; 21% in the assay with RPMI-8226 leukemia; 38.4% with OVCAR-8 ovarian; 48.4% with OVCAR-5 ovarian; 47.1% with OVCAR-4 ovarian. Besides, the growth in the assay on SK-OV-3 ovarian is 60.5%; in the assay on IGROV1 ovarian it was 42.3%; with OVCAR-3 ovarian, 38.3%; in the assay with HS 578T breast it was 80.2%; in the assay on NCI/ADR-RES ovarian, 87.8%.

On to `OC(Cc1cc(CC(O)(C(F)(F)F)C(F)(F)F)nc(CC(O)(C(F)(F)F)C(F)(F)F)c1)(C(F)(F)F)C(F)(F)F`, for which the growth with SK-MEL-2 melanoma is -28.3% (active); in the assay on SN12C renal, 4.86% (active); in the assay with UO-31 renal it was 6.74% (active); with TK-10 renal it was 22.1%; in the assay with CAKI-1 renal, 4.5% (active); with A498 renal, -18.8% (active). The growth was 7.23% (active) in the assay with CCRF-CEM leukemia; 4.85% (active) in the assay on SR leukemia; -7.53% (active) in the assay with RPMI-8226 leukemia; 9.71% (active) in the assay with OVCAR-8 ovarian; 16.1% in the assay with OVCAR-5 ovarian; 6.38% (active) in the assay with OVCAR-4 ovarian. Also, the growth with SK-OV-3 ovarian was -16.8% (active); in the assay with IGROV1 ovarian it was 20.4%; in the assay on OVCAR-3 ovarian it was -3.61% (active); in the assay with HS 578T breast, 5.53% (active); in the assay on NCI/ADR-RES ovarian, 3.76% (active).

As for `Oc1c(Cl)cc(Cl)cc1C=NCC1CCC(CN=Cc2cc(Cl)cc(Cl)c2O)CC1` (centres undefined), the growth with SK-MEL-2 melanoma is 92.9%; in the assay with SN12C renal it was 86.3%; in the assay on TK-10 renal, 124%; with ACHN renal it was 101%; in the assay on CAKI-1 renal, 91.7%; in the assay on A498 renal it was 113%. Also, the growth in the assay with CCRF-CEM leukemia was 59%; in the assay on SR leukemia, 52.3%; in the assay with RPMI-8226 leukemia it was 76.7%; in the assay with OVCAR-8 ovarian, 90%; in the assay on OVCAR-5 ovarian, 114%; with OVCAR-4 ovarian it was 75.2%. The growth was 88.5% in the assay with SK-OV-3 ovarian; 69.6% in the assay with IGROV1 ovarian; 83.5% with OVCAR-3 ovarian; 92.7% in the assay with HS 578T breast; 85.2% in the assay with NCI/ADR-RES ovarian.

On to `N#Cc1c2ccccc2nc2ccccc12`, for which the growth was 125% in the assay with SK-MEL-2 melanoma; 93.5% with SN12C renal; 77.5% with UO-31 renal; 98% in the assay on CAKI-1 renal; 67.1% in the assay on A498 renal; 98.2% with CCRF-CEM leukemia. Further, the growth with MOLT-4 leukemia is 97.1%; in the assay on SR leukemia, 103%; in the assay on RPMI-8226 leukemia, 99.3%; in the assay on OVCAR-8 ovarian, 93.9%; with OVCAR-4 ovarian, 83.2%; in the assay with SK-OV-3 ovarian, 116%. In addition, the growth in the assay on IGROV1 ovarian was 108%; in the assay with OVCAR-3 ovarian it was 110%; in the assay on HS 578T breast, 103%; in the assay on NCI/ADR-RES ovarian, 100%.
